PubChem BioAssay AID1159580 (chemical genetic matrix, 2015)
In all, about 5,500 compounds went through this assay and about 2,000 (36%) were called active. About 18% were inconclusive and are not listed. Rule as the data show it: active = normalized growth mostly below about 0.91 (no sharp cut-off); inconclusive = no clear call, values can overlap the other calls; inactive = mostly above about 0.92. Some of the results follow.

Assay: chemical genetic growth profiling, strain panel (AID 1159580);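 also: tested at 20 µM; growth read once vehicle control cultures reached saturation at 30 °C; 1 = growth at the plate median or of vehicle wells; lower values mean less growth of the strain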
Conditions: growth OD

Measured: normalized growth

CC(=O)OCC(CCn1cnc2cnc(N)nc21)COC(C)=O
inactive: S. cerevisiae deletion strains, locus YJR075W, strain HOC1, active compounds read low 0.991 | S. cerevisiae deletion strains, locus YKL009W, strain mrt4, active compounds read low 0.973 | S. cerevisiae deletion strains, locus YKL068W, active compounds read low 0.977 | S. cerevisiae deletion strains, locus YKL085W, strain MDH1 (second series), active compounds read low 0.971 | S. cerevisiae deletion strains, locus YKL085W, strain MDH1, active compounds read low 0.971 | S. cerevisiae deletion strains, locus YKL160W, strain elf1, active compounds read low 0.981 | S. cerevisiae deletion strains, locus YKL190W, strain CNB1, active compounds read low 0.989 | S. cerevisiae deletion strains, locus YKR001C, strain vps1, active compounds read low 0.986 | S. cerevisiae deletion strains, locus YKR026C, strain gcn3, active compounds read low 0.991 | S. cerevisiae deletion strains, locus YKR091W, strain srl3, active compounds read low 0.989 | S. cerevisiae deletion strains, locus YLL001W, strain dnm1, active compounds read low 0.986 | S. cerevisiae deletion strains, locus YLL026W, active compounds read low 0.987 | S. cerevisiae deletion strains, locus YLL041C, strain sdh2, active compounds read low 0.99 | S. cerevisiae deletion strains, locus YLR027C, strain aat2, active compounds read low 0.97 | S. cerevisiae deletion strains, locus YLR039C, strain RIC1, active compounds read low 0.955 | S. cerevisiae deletion strains, locus YLR058C, strain SHM2, active compounds read low 0.977 | S. cerevisiae deletion strains, locus YLR102C, strain apc9, active compounds read low 0.963 | S. cerevisiae deletion strains, locus YLR113W, strain HOG1, active compounds read low 0.966 | S. cerevisiae deletion strains, locus YLR221C, strain rsa3, active compounds read low 1 | S. cerevisiae deletion strains, locus YLR258W, strain gsy2, active compounds read low 0.992 | S. cerevisiae deletion strains, locus YLR262C, strain YPT6 (second series), active compounds read low 0.985 | S. cerevisiae deletion strains, locus YLR262C, strain YPT6, active compounds read low 0.96 | S. cerevisiae deletion strains, locus YLR268W, strain sec22, active compounds read low 0.964 | S. cerevisiae deletion strains, locus YLR320W, strain mms22, active compounds read low 1.01 | S. cerevisiae deletion strains, locus YLR330W, strain CHS5, active compounds read low 0.986 | S. cerevisiae deletion strains, locus YLR342W, strain FKS1 (second series), active compounds read low 1.03 | S. cerevisiae deletion strains, locus YLR342W, strain FKS1, active compounds read low 0.989 | S. cerevisiae deletion strains, locus YLR357W, strain rsc2, active compounds read low 0.969 | S. cerevisiae deletion strains, locus YLR370C, strain arc18, active compounds read low 0.994 | S. cerevisiae deletion strains, locus YLR371W, strain rom2, active compounds read low 0.955 | S. cerevisiae deletion strains, locus YLR384C, strain iki3, active compounds read low 0.974 | S. cerevisiae deletion strains, locus YLR418C, strain cdc73, active compounds read low 0.982 | S. cerevisiae deletion strains, locus YML016C, strain PPZ1, active compounds read low 0.981 | S. cerevisiae deletion strains, locus YML032C, strain rad52, active compounds read low 0.975 | S. cerevisiae deletion strains, locus YML120C, strain ndi1, active compounds read low 0.989 | S. cerevisiae deletion strains, locus YML124C, strain tub3, active compounds read low 0.973 | S. cerevisiae deletion strains, locus YMR058W, strain fet3, active compounds read low 0.988 | S. cerevisiae deletion strains, locus YMR078C, strain ctf18, active compounds read low 0.972 | S. cerevisiae deletion strains, locus YMR125W, strain sto1, active compounds read low 0.986 | S. cerevisiae deletion strains, locus YMR129W, active compounds read low 0.986 | S. cerevisiae deletion strains, locus YMR205C, strain PFK2, active compounds read low 0.992 | S. cerevisiae deletion strains, locus YMR223W, strain ubp8, active compounds read low 0.988 | S. cerevisiae deletion strains, locus YMR231W, strain pep5, active compounds read low 0.986 | S. cerevisiae deletion strains, locus YMR263W, strain SAP30, active compounds read low 0.993 | S. cerevisiae deletion strains, locus YMR307W, strain GAS1, active compounds read low 0.957 | S. cerevisiae deletion strains, locus YNL067W, strain RPL9B, active compounds read low 1 | S. cerevisiae deletion strains, locus YNL071W, strain lat1, active compounds read low 0.995 | S. cerevisiae deletion strains, locus YNL128W, strain TEP1, active compounds read low 0.992 | S. cerevisiae deletion strains, locus YNL153C, strain GIM3, active compounds read low 0.996 | S. cerevisiae deletion strains, locus YNL183C, strain NPR1, active compounds read low 0.959 | S. cerevisiae deletion strains, locus YNL209W, strain ssb2, active compounds read low 0.994 | S. cerevisiae deletion strains, locus YNL233W, strain BNI4, active compounds read low 0.99 | S. cerevisiae deletion strains, locus YNL248C, strain rpa49, active compounds read low 0.991 | S. cerevisiae deletion strains, locus YNL250W, strain rad50, active compounds read low 0.971 | S. cerevisiae deletion strains, locus YNL271C, strain bni1, active compounds read low 0.956 | S. cerevisiae deletion strains, locus YNL298W, strain CLA4, active compounds read low 0.946 | S. cerevisiae deletion strains, locus YNL307C, strain MCK1, active compounds read low 0.99 | S. cerevisiae deletion strains, locus YNL322C, strain KRE1 (second series), active compounds read low 0.995 | S. cerevisiae deletion strains, locus YNL322C, strain KRE1, active compounds read low 0.99 | S. cerevisiae deletion strains, locus YNR049C, strain mso1, active compounds read low 0.983 | S. cerevisiae deletion strains, locus YNR052C, strain pop2, active compounds read low 0.967 | S. cerevisiae deletion strains, locus YOL006C, strain TOP1, active compounds read low 0.955 | S. cerevisiae deletion strains, locus YOL012C, strain htz1 0.703 | S. cerevisiae deletion strains, locus YOL147C, strain pex11, active compounds read low 0.969 | S. cerevisiae deletion strains, locus YOR001W, strain rrp6, active compounds read low 0.974 | S. cerevisiae deletion strains, locus YOR061W, strain CKA2, active compounds read low 0.966 | S. cerevisiae deletion strains, locus YOR069W, strain VPS5, active compounds read low 0.982 | S. cerevisiae deletion strains, locus YOR070C, strain gyp1, active compounds read low 0.996 | S. cerevisiae deletion strains, locus YOR080W, strain dia2, active compounds read low 0.975 | S. cerevisiae deletion strains, locus YOR083W, strain WHI5, active compounds read low 0.987 | S. cerevisiae deletion strains, locus YOR106W, strain vam3, active compounds read low 0.982 | S. cerevisiae deletion strains, locus YOR136W, strain idh2, active compounds read low 0.959 | S. cerevisiae deletion strains, locus YOR144C, strain elg1, active compounds read low 0.958 | S. cerevisiae deletion strains, locus YOR184W, strain ser1, active compounds read low 0.966 | S. cerevisiae deletion strains, locus YOR231W, strain MKK1, active compounds read low 0.991 | S. cerevisiae deletion strains, locus YOR265W, strain rbl2, active compounds read low 0.98 | S. cerevisiae deletion strains, locus YOR270C, strain vph1, active compounds read low 1 | S. cerevisiae deletion strains, locus YOR290C, strain snf2, active compounds read low 1.01 | S. cerevisiae deletion strains, locus YOR316C, strain cot1, active compounds read low 0.958 | S. cerevisiae deletion strains, locus YPL051W, strain arl3, active compounds read low 0.984 | S. cerevisiae deletion strains, locus YPL055C, strain LGE1, active compounds read low 0.992 | S. cerevisiae deletion strains, locus YPL078C, strain atp4, active compounds read low 0.976 | S. cerevisiae deletion strains, locus YPL106C, strain sse1, active compounds read low 0.973 | S. cerevisiae deletion strains, locus YPL240C, strain hsp82, active compounds read low 0.973 | S. cerevisiae deletion strains, locus YPL241C, strain CIN2, active compounds read low 0.993 | S. cerevisiae deletion strains, locus YPL256C, strain CLN2, active compounds read low 0.958 | S. cerevisiae deletion strains, locus YPR119W, strain clb2, active compounds read low 0.974 | S. cerevisiae deletion strains, locus YPR141C, strain kar3, active compounds read low 0.943 | S. cerevisiae deletion strains, locus YPR163C, strain tif3, active compounds read low 0.966 | S. cerevisiae deletion strains, locus YPR167C, strain met16, active compounds read low 0.962 | S. cerevisiae deletion strains, strain wtn01, active compounds read low 0.965 | S. cerevisiae strains, strain wild type, active compounds read low 0.994
